Data on 40 sequences can be found in the supplement of paper PMC6555819.

The first test concerns RARb homodimer (NR concentration 270 nM). Description: PBM binding z-score (relative to random genomic background probes); higher = stronger binding; sequences stand for … in GC…GCGATTGACAGCGTAGAATGAAGG
Summed up: (§1)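 Binding z-scores were set against random background probes. The data came from custom Agilent 4×180K protein-binding microarrays carrying double-stranded probes with 34-nt variable regions, incubated 1 h with ligand-free nuclear receptor dimers. Partner-specific antibodies detected binding, and scanned fluorescence was regression-normalized.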
TCTCGGAGAACACGAAAGGTCAGAGCTCGACATC displayed a PBM binding z-score of 4.31.

CCTCGGAGGACAACAGGACGTCAGAGCTGCCAGA registered a PBM binding z-score of 0.189.

Consider ACTCGGAGGACATAGGTCAGAGCTACGCCAGTGA, for which the PBM binding z-score came to 2.6.

In turn, TCTGCTAGTTCAACGATGGTCAGCTAATCTGCTA returned a PBM binding z-score of 0.82.

Turning to GCTCGGAGGAGAAGGTCAGAGCTTTGTCCGTAGA, the PBM binding z-score came to 2.4.

Turning to TCAGACACGTGAAGGTAACTCAGGTACGCAGTCG, the PBM binding z-score stood at 0.104.

The sequence CTTCCAAGGTCAAAGGTCAGTGAAGAGATGACGG displayed a PBM binding z-score of 5.53.

With AGAACGCGGGCAATGAGTTGATAGCACGGGTGGC, the PBM binding z-score was -0.332.

Consider AATACAGGGACACTAGGCCAGAGTAGGTACGAAT, for which the PBM binding z-score turned out to be 0.487.

ATCGAAAGGTCGACGAGGTGAGTATCCACCGTTT showed a PBM binding z-score of 2.9.

AGAATGAGGATACCAAAGATCAGGGAAACGCTTG had a PBM binding z-score of -0.727.

CCTTACGGGCCACTGACAGGTTATAGCATTTGGA displayed a PBM binding z-score of 0.8.

On to CCTCGGAGGACAACACGAGGTCAGAGCTGCCAGA, for which the PBM binding z-score was found to be 3.53.

CGAACTAGGGCAGAACAGGACAGTGAAGGATGAT came in with a PBM binding z-score of 0.707.

For ATCTCTAGGTAAAGATAGTTCATTGAATGCAAAT, the PBM binding z-score stood at 1.46.

Sequence CATACAGGGTCAGCTAAGCCAGAGTAGGGACGGC showed a PBM binding z-score of 2.87.

The sequence GCTATTCGTTGAAAGGGCAACCGAATGATTCTCG showed a PBM binding z-score of 1.85.

As to CAAACTAGGTCACCGGAAGCTCAAAGTCCGCATG, the PBM binding z-score turned out to be 3.48.

ATCGTAAGGTCGACGAGGTGAGTATACACCGTTT: the PBM binding z-score came to 2.31.

Take TGAATGAGGTTATAATATCAGGGAACGTTGCAAA: the PBM binding z-score worked out at 0.41.

Consider CCTACTGGGCCATCAGGTCCTTGATATCAACGTT, for which the PBM binding z-score turned out to be 0.0749.

On to TCTATTAGTTGATTGGGGCAACCGAAACAGCGGA, for which the PBM binding z-score is 0.682.

Turning to ATCACTAGGTAAAGATAGTTCAGTGAATGCAAAT, the PBM binding z-score was determined as 0.839.

As for CCGAGTAGGTAATGGGGCATTCAGGCAACGGTGA, the PBM binding z-score turned out to be 0.64.

TCATATAGGTTAACAGGTGAAAGTCCGTAAGTTA came in with a PBM binding z-score of 1.85.

Consider TTACCAAGGTGAAAGTTCGTTGATGCACGCCTTG, for which the PBM binding z-score was 1.67.

CCTCAAAGTTCAACTAAGGTAACGTAAAGCACGC yielded a PBM binding z-score of 4.3.

GAGACAGGGTCAGCTAGAGGCCAGAGTATGGAAA registered a PBM binding z-score of 3.05.

On to ATATGTAGGTTATCGGGGCATTCAGTTTGCGCAT, for which the PBM binding z-score stood at 1.53.

Regarding CCTACTGGGCCATCAGGTTATTGATATCAACGTT, the PBM binding z-score worked out at 0.464.

The sequence ATATGTAGGTTAGATCCGGGTCATTCAGGCTATG showed a PBM binding z-score of 2.63.

In the case of AGTCAAGGTTCAGGACGAGGTAACGTAAAGCACG, the PBM binding z-score came out at 1.55.

TCATATAGGTAAAAGGTGAAAGACGGTGTGGTAA had a PBM binding z-score of 1.74.

AGAACGAGGGCACGCTGAGTTAATAGCAGAGTAG: the PBM binding z-score came out at 0.988.

With GCAGACAGGTGAAACGCAGGTATCTCAGGGTGGC, the PBM binding z-score is 0.0151.

In turn, ACTAGCAGGCCAAGGGACACTCAAGATTAGTCCG came in with a PBM binding z-score of 0.745.

In turn, ACTATGAGTTGAGACGAGGGCAACCGATAGGTTG yielded a PBM binding z-score of 1.27.

For the sequence GGAACGAGGGCATTCGGGTTGATAGCATGGCGAT, the PBM binding z-score was 0.654.

TTACCACGGTGAAAGGTCGTTGATGCACGCCTTG came in with a PBM binding z-score of 1.77.

Consider GCTATTAGTTGAACGGGCAACCGAATGATTCTCG, for which the PBM binding z-score is -0.0848.

A further test relates to RARg:RXRa (NR concentration 270 nM, RXRa partner concentration 90 nM). The test is described as above. Put shortly:
as §1
Take TCTCGGAGAACACGAAAGGTCAGAGCTCGACATC: the PBM binding z-score was found to be 3.67.

CCTCGGAGGACAACAGGACGTCAGAGCTGCCAGA came in with a PBM binding z-score of 0.272.

As to ACTCGGAGGACATAGGTCAGAGCTACGCCAGTGA, the PBM binding z-score was determined as 3.03.

Take TCTGCTAGTTCAACGATGGTCAGCTAATCTGCTA: the PBM binding z-score was determined as 0.768.

Turning to GCTCGGAGGAGAAGGTCAGAGCTTTGTCCGTAGA, the PBM binding z-score amounted to 2.15.

The sequence TCAGACACGTGAAGGTAACTCAGGTACGCAGTCG gave a PBM binding z-score of 0.176.

CTTCCAAGGTCAAAGGTCAGTGAAGAGATGACGG had a PBM binding z-score of 8.63.

On to AGAACGCGGGCAATGAGTTGATAGCACGGGTGGC, for which the PBM binding z-score is 0.0304.

As to AATACAGGGACACTAGGCCAGAGTAGGTACGAAT, the PBM binding z-score is 0.347.

Sequence ATCGAAAGGTCGACGAGGTGAGTATCCACCGTTT came in with a PBM binding z-score of 4.16.

AGAATGAGGATACCAAAGATCAGGGAAACGCTTG had a PBM binding z-score of 0.287.

Turning to CCTTACGGGCCACTGACAGGTTATAGCATTTGGA, the PBM binding z-score stood at 0.731.

The sequence CCTCGGAGGACAACACGAGGTCAGAGCTGCCAGA showed a PBM binding z-score of 3.58.

The sequence CGAACTAGGGCAGAACAGGACAGTGAAGGATGAT returned a PBM binding z-score of 0.486.

On to ATCTCTAGGTAAAGATAGTTCATTGAATGCAAAT, for which the PBM binding z-score is 1.01.

With CATACAGGGTCAGCTAAGCCAGAGTAGGGACGGC, the PBM binding z-score came out at 4.23.

GCTATTCGTTGAAAGGGCAACCGAATGATTCTCG displayed a PBM binding z-score of 1.23.

On to CAAACTAGGTCACCGGAAGCTCAAAGTCCGCATG, for which the PBM binding z-score came to 4.84.

ATCGTAAGGTCGACGAGGTGAGTATACACCGTTT yielded a PBM binding z-score of 3.18.

TGAATGAGGTTATAATATCAGGGAACGTTGCAAA gave a PBM binding z-score of 1.56.

The sequence CCTACTGGGCCATCAGGTCCTTGATATCAACGTT gave a PBM binding z-score of -0.0484.

As to TCTATTAGTTGATTGGGGCAACCGAAACAGCGGA, the PBM binding z-score was 0.564.

In the case of ATCACTAGGTAAAGATAGTTCAGTGAATGCAAAT, the PBM binding z-score was found to be 0.649.

Sequence CCGAGTAGGTAATGGGGCATTCAGGCAACGGTGA gave a PBM binding z-score of -0.0696.

TCATATAGGTTAACAGGTGAAAGTCCGTAAGTTA yielded a PBM binding z-score of 2.13.

As to TTACCAAGGTGAAAGTTCGTTGATGCACGCCTTG, the PBM binding z-score amounted to 2.35.

CCTCAAAGTTCAACTAAGGTAACGTAAAGCACGC: the PBM binding z-score was determined as 6.18.

As for GAGACAGGGTCAGCTAGAGGCCAGAGTATGGAAA, the PBM binding z-score came out at 6.57.

ATATGTAGGTTATCGGGGCATTCAGTTTGCGCAT came in with a PBM binding z-score of 1.3.

The sequence CCTACTGGGCCATCAGGTTATTGATATCAACGTT gave a PBM binding z-score of 0.256.

Take ATATGTAGGTTAGATCCGGGTCATTCAGGCTATG: the PBM binding z-score was found to be 3.21.

Sequence AGTCAAGGTTCAGGACGAGGTAACGTAAAGCACG displayed a PBM binding z-score of 3.45.

On to TCATATAGGTAAAAGGTGAAAGACGGTGTGGTAA, for which the PBM binding z-score came to 2.01.

AGAACGAGGGCACGCTGAGTTAATAGCAGAGTAG: the PBM binding z-score amounted to 2.08.

Sequence GCAGACAGGTGAAACGCAGGTATCTCAGGGTGGC displayed a PBM binding z-score of 0.137.

As for ACTAGCAGGCCAAGGGACACTCAAGATTAGTCCG, the PBM binding z-score was 0.424.

Consider ACTATGAGTTGAGACGAGGGCAACCGATAGGTTG, for which the PBM binding z-score was 1.15.

Sequence GGAACGAGGGCATTCGGGTTGATAGCATGGCGAT had a PBM binding z-score of 1.05.

Regarding TTACCACGGTGAAAGGTCGTTGATGCACGCCTTG, the PBM binding z-score amounted to 2.34.

Take GCTATTAGTTGAACGGGCAACCGAATGATTCTCG: the PBM binding z-score is -0.133.
